Assay outcomes (PubChem)
Sampled rows, rich in hits. Any-hit rate of the full collection: about 6.9%.
Giardia killer – kills Giardia lamblia; AID 540267; Giardia lamblia trophozoite viability; activity change, % at 7.66 µM, hits read low; hit rate 0.15% among 340,000; in the data active = activity change below about -80%; inconclusive = between about -30% and that limit;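 also: parasites exposed to compound for two days anaerobically before the ATP read; % is scaled to controls: 0 for no effect and ±100 for the full control effect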
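Trophozoites 100 cells/well + cpd; 48 hrs, 37 deg C, anaerobic. ATPLite 1-Step added, 15-30 min RT, luminescence read (ATP-based viability).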
Vif-APOBEC3G blk – inhibitors of Vif-APOBEC3G interaction. hit rate 0.076% among 410,000. AID 602310. HeLa A3G-eYFP + Vif (tagged APOBEC3G with the HIV-1 protein that degrades it), YFP fluorescence, overnight. Potency, µM (titrated, usually from 46.1 µM), without a hit: top-dose activity, negative = active, most hits filed as inhibitors. Q9HC16; also: potency is read from the fitted curve at half-maximal effect; % is scaled to controls: 0 for no effect and ±100 for the full control effect; nearly all actives have a fitted effect of over 60% in size
Target sequence (Q9HC16 whole entry, looked up): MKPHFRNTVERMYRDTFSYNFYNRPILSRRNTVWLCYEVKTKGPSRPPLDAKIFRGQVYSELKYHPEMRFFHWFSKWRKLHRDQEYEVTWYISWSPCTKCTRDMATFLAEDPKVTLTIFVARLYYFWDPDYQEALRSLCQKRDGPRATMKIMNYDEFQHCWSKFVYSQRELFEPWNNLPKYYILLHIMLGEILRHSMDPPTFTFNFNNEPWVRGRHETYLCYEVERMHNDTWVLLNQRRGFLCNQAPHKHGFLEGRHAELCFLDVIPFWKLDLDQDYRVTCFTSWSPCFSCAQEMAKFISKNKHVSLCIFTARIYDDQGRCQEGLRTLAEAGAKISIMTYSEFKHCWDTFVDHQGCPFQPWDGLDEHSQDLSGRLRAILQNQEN
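Read-out is eYFP fluorescence (Ex 488/Em 500-530) from Vif-expressing HeLa A3G-eYFP cells; more signal means A3G escaped Vif-mediated degradation. Cells plated overnight, compound pinned in, incubated overnight at 37 deg C.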
MCF10A rerep – induces DNA re-replication in MCF 10a normal breast cells; hit rate 2.9% among 350,000; AID 624296; MCF 10A DNA re-replication, Hoechst nuclear intensity, 48 h; Potency, µM (top dose mostly 46.1 µM), for the others: top-dose activity, positive = re-replication, actives largely listed as activators; also: potency is read from the fitted curve at half-maximal effect; % of control where 0% means no effect; nearly all actives have a fitted effect of over 50% in size
SW480 rerep – induces DNA re-replication in SW480 colon adenocarcinoma cells; hit rate 1.8% among 340,000; Potency, µM (highest dose often 46.1 µM), inactives show at the top dose re-replication activation, usual class: activators; SW480 DNA re-replication, Hoechst DNA content imaging, 48 h; also: potency is read from the fitted curve at half-maximal effect; % of control where 0% means no effect; nearly all actives have a fitted effect of over 55% in size
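250 cells/well; 23 nL cpd via pin tool; 48 hr, 37 C, 5% CO2; Hoechst 40 min; imager read of total nuclear intensity, ex 405/em 500-530 nm.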
Vif-APOBEC3F blk – inhibitors of Vif-A3F interaction; HeLa A3F-eYFP + Vif (tagged APOBEC3F with the HIV-1 protein that degrades it), YFP fluorescence increase; Potency, µM (highest dose often 46.1 µM), without a hit: at the top dose activity, negative = active; hit rate 0.2% among 390,000; also: potency is read from the fitted curve at half-maximal effect; % of control where 0% means no effect; nearly all actives have a fitted effect of over 65% in size
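HeLa cells stably expressing A3F-eYFP plus Vif, plated and incubated overnight at 37 deg C, then exposed to compounds overnight at 37 deg C. Blocked degradation read as raised yellow fluorescence (Ex 488/Em 500-530).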
IL1B secr inh – inflammasome signaling inhibition, IL-1 beta readout. THP-1 LPS/ATP IL-1B secretion, AlphaLISA, 16 h; hits give low values. activity change, % at 57.5 µM. hit rate 4.7% among 360,000; in the data active = activity change below about -50%; inconclusive = mostly about -30% to -49%; also: % is scaled to controls: 0 for no effect and ±100 for the full control effect
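Secreted IL-1B measured by AlphaLISA bead assay after 16 h compound exposure of THP-1 cells; compounds (final up to 57.5 uM) added 1 h before LPS (250 ng/mL) and ATP (1.25 mM) stimulation; lower signal means less secretion.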
The depositor's hits bear a star; u = inconclusive; x = no result shown; [ ] = another dose, or the depositor's remark. Unless noted, calls follow the shape of the dose curve; as a rule, active = well fitted curve in the direction sought with a large enough effect; inconclusive = small, poorly fitted or top-dose-only effect, or another doubt; inactive = no such curve, though single readings can be large; an effect the other way counts as inactive or inconclusive.

SMILES	Giardia killer	Vif-APOBEC3G blk	MCF10A rerep	SW480 rerep	Vif-APOBEC3F blk	IL1B secr inh
COc1ccccc1C1=NC(c2ccccc2)CN1c1ccccc1 (centres undefined)	-1	-12%	5.2µM*	6.5µM*	-5%	6
O=C(NC(=O)c1ccccc1O)c1ccc(C(F)(F)F)cc1	-9	-4%	28%	u	4%	-69*
CCN1C(=O)[C@H]2[C@@H](c3ccc(-c4ccccc4)cc3)N[C@@](Cc3ccccc3)(C(=O)OC)[C@H]2C1=O	-9	3%	-6%	-11%	-8%	-53*
COC(=O)c1ccc(NC(=O)CC2C(=O)N(c3ccccc3)C(=O)N2C2CCCC2)cc1 (centres undefined)	x	-6%	x	x	0%	x
CN(C)S(=O)(=O)c1cc(NC(=O)CSc2cccc[n+]2[O-])ccc1Cl	14	-8%	5%	-19%	4%	-6
COC(=O)c1sccc1NC(=O)CN(C)NS(=O)(=O)c1ccc(F)cc1	-3	-12%	u	13µM*	-1%	-11
Nc1c(Br)cc(Br)c2c1-c1ccc([N+](=O)[O-])cc1C2	-11	-1%	4%	5%	4%	2
O=c1[nH]cnc2c1c(-c1ccccc1)cn2-c1ccc(Br)cc1	-8	-4%	13%	1%	-1%	u
COc1ccccc1N1CCc2c(C)nc3c(OC)cccc3c21	24	5%	17%	-3%	0%	-72*
O=C1COc2ccccc2N1Cc1c(F)cccc1Cl	18	2%	23µM*	50%	-7%	65
CC(C)Cc1ccc([C@@H](C)C(=O)NS(C)(=O)=O)cc1	x	x	-1%	-2%	x	x
O=S(=O)(NCc1cccc(Br)c1)c1ccc(-c2cc(C(F)(F)F)on2)s1	x	1%	x	x	-6%	x
COc1ccc(-c2nn(-c3ccc(C)c(Cl)c3)c3c2cnc2cc(OC)c(OC)cc23)cc1	x	2%	x	x	2%	x
CCc1ccc(/C=N/NC(=O)c2cc(C3CC3)nc3ccc(Br)cc23)s1	0	-10%	1.6µM*	18µM*	-12%	24
O=C1C[C@H](c2ccc3ccccc3c2)N1S(=O)(=O)c1ccccc1[N+](=O)[O-]	-2	1%	x	x	x	x
COc1ccc(NC(=O)CSc2nc(-c3ccc(OC)cc3)[nH]c2-c2ccc(OC)cc2)cc1	x	0%	x	x	-9%	x
CCOC(=O)c1c(-c2ccc(OC)cc2)csc1/N=C/C1C(=O)CCCC1=O	31	u	u	u	25µM*	-18
CCN1CNC(=S)N(Cc2ccccc2)C1	-10	0%	-5%	1%	-10%	17
Cc1ccc2nc(-c3ccc(SCC(=O)Nc4nc(C)cs4)nc3)[nH]c2c1	-28	u	u	8%	u	9
CC(=O)Nc1nc(-c2ccccc2)nc(-c2ccccc2OC(C)=O)n1	8	-1%	14%	-3%	0%	-50*
c1ccc(N2CCOCCOCCOCCOCCOCC2)cc1	2	2%	-3%	-1%	13%	7
Brc1ccccc1/C=N/Nc1ccc2ccccc2n1	4	-11%	16µM*	5%	3%	-9
O=C(NNC1=C(C(=O)C(F)(F)F)CCC1)c1ccc(Br)cc1	3	2%	u	9.2µM*	-2%	37
CCOCCn1c2ccccc2c2nc3ccccc3nc21	3	-13%	u	4%	u	u
Cc1sc2nc(CSCC(=O)Nc3ccccc3C#N)[nH]c(=O)c2c1C	4	-3%	21%	7%	13µM*	1
SMILES	Giardia killer	Vif-APOBEC3G blk	MCF10A rerep	SW480 rerep	Vif-APOBEC3F blk	IL1B secr inh
COC(=O)c1sc(NC(=O)c2c(C)noc2C)nc1C	-11	2%	-32%	-8%	1%	-21
CCN1CCN(CCCNC(=O)c2ccc3c(c2)NC(=O)/C(=C\c2cccc(C)c2)S3)CC1	27	u	u	1%	u	-87*
COc1ccc(-c2nn3c(-c4cc(C)[nH]n4)nnc3s2)cc1	11	1%	x	x	x	x
COc1cccc(-n2ccnc2SCC(=O)Nc2cccc3ccccc23)c1	x	0%	x	x	-9%	x
CN(C)c1ncc(S(=O)(=O)c2ccc(Cl)cc2)c(-c2ccccc2)n1	-5	2%	-181%[0.0737 µM]	-18%	-2%	22
COC(=O)c1sc(N)c(C(=O)OC)c1COC(=O)c1c(C)noc1C	3	u	9.2µM*	2.9µM*	-17%	31
COc1ccc(/C=N/Nc2nc(-c3cccnc3)nc3ccccc23)cc1OC	2	-7%	23%	-2%	-4%	-52*
CCOc1ccc(NC(=O)Cn2c(=O)n(CCC(=O)NCCc3ccccc3)c(=O)c3ccccc32)cc1	x	1%	x	x	0%	x
Oc1ccccc1C=NNC(=S)Nc1ccc(F)cc1	-17	-11%	u	55%	3%	-95*
CCOC(=O)c1[nH]cnc1C(=O)Nc1ccccc1	16	1%	u	-9%	9%	0
COc1ccccc1N=CC=C1OC(C)(C)C(C)(C)O1	3	2%	21µM*	u	-4%	-75*
O=c1c(Cl)c(Cl)cnn1Cc1nnc(-c2ccc(Cl)cc2)o1	-1	u	5.8µM*	3.7µM*	7%	-101*
COc1ccc(C2C(O)C(c3c[nH]c4ccccc34)=NN2C(=O)CCl)cc1 (centres undefined)	9	u	4.6µM*	1.3µM*	6%	-99*
Cc1cc2ncc(-c3ccccc3)nc2cc1C	5	1%	-2%	u	1%	23
NCCNC(=O)c1c(NC(=O)c2ccccc2)sc2c1CCCC2	-13	-3%	-4%	0%	7%	-92*
C[N+]1(CC(=O)c2ccc(Cl)c(Cl)c2)CCOCC1	x	-4%	x	x	x	x
O=C(Cc1n[nH]c(=O)c2ccccc12)OCC(=O)c1ccc2c(c1)OCCO2	11	u	2.1µM*	4.6µM*	-7%	64
CS/C(N)=N/N=C/c1cc(Br)cc(Br)c1O	10	-21%	u	u	-3%	0
C#CCNC(=O)C1=C[C@H](c2cn(C(C)=O)c3ccccc23)C[C@H](OCc2ccc(CO)cc2)O1	-1	-11%	-1%	-1%	-6%	-17
Cc1ccc(N=c2oc3cc(O)ccc3cc2C(N)=O)cc1	-7	-12%	9.2µM*	16µM*	-16%	u
O=C(c1ccccc1)c1nn(-c2ccc(Cl)cc2)c(=O)cc1C(F)(F)F	-10	u	12µM*	u	3%	-119*
Cc1ccc(S(=O)(=O)Oc2ccccc2/C=N/O)cc1	-27	-6%	1%	0%	-2%	-11
CCOc1ccc(-n2cc(-c3ccccc3)c3c(=O)[nH]cnc32)cc1	1	-1%	14%	1%	3%	-67*
N#Cc1nc(N(c2ccccc2)c2ccccc2)nc(-n2cccc2)n1	-21	0%	x	x	x	x
